# Test results taken from PubChem BioAssay AID1578 (Sanford-Burnham Center for Chemical Genomics, 2009).
# The campaign covered roughly 290,000 compounds. About 3,000 (1%) were called active. No stated cut-off is given here; in the data, active means inhibition mostly above about 36% (no sharp cut-off); inactive means mostly below about 34%. This excerpt belongs to a sample that is enriched for actives.
# Test: NOD1 signaling inhibitors, primary screen, cell-based, luminescence, uHTS (AID 1578);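 further: HEK-293T reporter cells stimulated with the NOD1 agonist gamma-tri-DAP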
# Details: NOD1-driven NF-kB luciferase reporter cells, at 4 µM, active compounds read high
row,Compound,inhibition
1,CCOC(=O)N1CCN(C(=O)CN(C2CCCCC2)S(=O)(=O)c2c(C)cc(C)cc2C)CC1,-2.2% (inactive)
2,CCN1CCN(Cc2ccc(NC(=O)c3ccc(C)c(NC(=O)c4cccc5[nH]ccc45)c3)cc2C(F)(F)F)CC1,-0.1% (inactive)
3,CN=c1scc(-c2ccccc2Br)n1/N=C/c1ccc[nH]1,12.4% (inactive)
4,Cc1ccc(C)c(CS(=O)(=O)c2cn(CC(=O)N3CCCCC3)c3ccccc23)c1,-19.4% (inactive)
5,O=C(CSc1ncnc2c1oc1ccccc12)NCc1ccc(F)cc1,19.3% (inactive)
6,CCn1cc(C(=O)OCC(=O)c2cc(C)n(-c3cccc(C(F)(F)F)c3)c2C)c(=O)c2ccc(C)nc21,62.7% (active)
7,Cc1ccnc(SCC(=O)n2c3c(c4ccccc42)CC(C)CC3)n1 (centres undefined),8.4% (inactive)
8,Cc1ccc(C(=O)/C=C/c2ccc(Br)cc2)o1,21% (inactive)
9,Cc1[nH]n(-c2ccccc2)c(=O)c1/C=N/N1C(=O)c2cccc3cccc(c23)C1=O,-49.6% (inactive)
10,O=C(O)c1cccc(COc2ccc3c(c2)CCC3)c1,92.4% (active)
11,CCn1c(C)nc2cc(C(=O)NNC(=O)Nc3cccc(Cl)c3)ccc21,-5.3% (inactive)
12,COc1ccc(OC)c(NC(=O)CSc2nncc3ccc(OC)c(OC)c23)c1,1% (inactive)
13,COc1ccc(-c2nc(CN3CCN(c4ccccc4OC)CC3)c(C)o2)cc1,-31.1% (inactive)
14,CCOc1cc2c(cc1OC)C(c1cccc([N+](=O)[O-])c1)NCC2 (centres undefined),-31.3% (inactive)
15,Cc1noc(NC(=O)c2ccc(Cl)cc2)c1Cl,-33% (inactive)
16,Cc1nc(N2CCN(c3ccccc3)CC2)[nH]c(=O)c1Cc1ccccc1,8.4% (inactive)
17,Cc1nn(Cc2ccc(C(=O)N3CCN(C(=O)c4ccco4)CC3)o2)c(C)c1[N+](=O)[O-],-22.1% (inactive)
18,Cc1cc(Cl)ccc1NC(=S)N1CCN(Cc2ccc3c(c2)OCO3)CC1,79.9% (active)
19,CC1CCCC(NC(=O)COC(=O)Cc2cn3ccsc3n2)C1C (centres undefined),6.7% (inactive)
20,COc1ccc(C(=O)/C=C/C(=O)N(Cc2ccc(F)cc2)C(C(=O)NC2CCCCC2)c2ccncc2)c(O)c1 (centres undefined),-6.1% (inactive)
21,COc1ccc(Cc2nnc(NC(=O)c3cccc(F)c3)s2)cc1OC,-8% (inactive)
22,COc1ccc(CCNC(=O)CC2SC(=NCCC(C)C)NC2=O)cc1OC (centres undefined),-12.2% (inactive)
23,C#Cc1ccc([C@@H]2C=C(C(=O)N3CCN(Cc4ccc5c(c4)OCO5)CC3)O[C@H](OCCCCO)C2)cc1,-5.3% (inactive)
24,CSCC(=O)N1CCC(Oc2cccc(C(=O)NCc3ccccn3)c2)CC1,-24% (inactive)

row,Compound,inhibition
1,CCOC(=O)c1c(C)[nH]c(C(=O)C(C)Cl)c1C (centres undefined),58.6% (active)
2,CC(=O)N1CCOc2cc(S(=O)(=O)NC(C)c3ccccc3)c(Cl)cc21 (centres undefined),59.9% (active)
3,CCOC(=O)N1CCN(S(=O)(=O)N2CCCC(C(=O)NCCc3ccccc3)C2)CC1 (centres undefined),-26.5% (inactive)
4,COc1cccc(C(=O)Nc2ccc(S(=O)(=O)Nc3nccc(C)n3)cc2)c1,-16.6% (inactive)
5,Cc1onc(-c2c(F)cccc2Cl)c1C(=O)NC1=NCCS1,-2% (inactive)
6,Cc1cnc(CN(C)Cc2nc(Cc3cccc(C(F)(F)F)c3)no2)[nH]1,-15.7% (inactive)
7,COc1cccc(-c2cc(C(F)(F)F)nc(-n3cccn3)n2)c1,-19.7% (inactive)
8,Cc1[nH][nH]c(=O)c1C(c1c(C)[nH][nH]c1=O)c1cn(Cc2ccc(Cl)c(Cl)c2)c2ccccc12,-18.9% (inactive)
9,COc1cc([N+](=O)[O-])ccc1NC(=S)NNC(=O)c1ccc2c(c1)OCO2,15.2% (inactive)
10,Cc1ccc2c(c1)C1CN(C)CCC1N2C(=S)Nc1ccc(Cl)cc1Cl (centres undefined),13% (inactive)
11,Cc1ccc(C(=O)Nc2nnc(S(=O)(=O)N3CCCCCC3)s2)cc1,-23.3% (inactive)
12,CCC(=O)Nc1nc2ccccc2n1CCN(CC)CC,-9.6% (inactive)
13,CCN(CC)S(=O)(=O)c1cc(C(=O)OCC(=O)c2ccc3c(c2)NC(=O)CO3)ccc1F,-21.3% (inactive)
14,Cc1cc(=O)oc(C)c1C(=O)OCC(=O)c1ccc(Br)cc1,-27.3% (inactive)
15,CCn1c(Cc2ccc(OC)cc2)nnc1SCc1nc2ccccc2c(=O)[nH]1,-38.1% (inactive)
16,Nc1nonc1C(=O)NCCNC(=O)c1cccc(Cl)c1,-28.8% (inactive)
17,O=C(Cc1ccccc1)NN1C(=O)C2C3C=CC(C3)[C@@H]2C1=O (some centres undefined),-12.9% (inactive)
18,Cc1cc(C)n(C(=O)/C(C#N)=N/Nc2cc(Cl)cc(Cl)c2)n1,40.4% (active)
19,O=C(Oc1cccc2cccnc12)c1cccc([N+](=O)[O-])c1,-8.5% (inactive)
20,COc1cc(/C=C2\C(=O)NN(c3ccccc3)C2=O)cc([N+](=O)[O-])c1O,-38.3% (inactive)
21,CC(=O)N(CCc1ccccc1C)Cc1cc2ccc(C)cc2[nH]c1=O,-1% (inactive)
22,CC(C)(C)c1ccc(NC(=O)N2CCN(c3ccc([N+](=O)[O-])cn3)CC2)cc1,29.4% (active)
23,C=CCOc1c(CNC2CCCC2)cc(Cl)cc1OC,-19.3% (inactive)
24,CN1C2=CC=CC=CC2=[N+](C)C12C=CC(=[N+]([O-])[O-])C=C2[N+](=O)[O-] (centres undefined),-35.5% (inactive)

row,Compound,inhibition
1,CCOc1c(Cl)cc(CNc2nnnn2C)cc1OC,-41.1% (inactive)
2,Cc1ccc(S(=O)(=O)CC(=O)c2ccccc2)cc1,-10% (inactive)
3,CCN1C(=O)C(CC(=O)Nc2ccc(OC)cc2)N(CCCN2CCN(c3ccc(F)cc3)CC2)C1=S (centres undefined),-47.7% (inactive)
4,COc1ccccc1CN1CC(C(=O)NCCc2ccc(Cl)cc2)CC1=O (centres undefined),-8.7% (inactive)
5,Oc1ccc(Br)cc1-c1cc(-c2ccccc2)n[nH]1,-13.2% (inactive)
6,Cc1noc(C)c1S(=O)(=O)N1CCCC(C(=O)NCCc2ccccc2)C1 (centres undefined),-28.4% (inactive)
7,CCOc1ccc(C(=O)OCc2nnc(-c3cccs3)o2)cc1OC,-3.4% (inactive)
8,O=C(O)c1cccnc1SCC(=O)C12CC3CC(CC(C3)C1)C2,-9.5% (inactive)
9,COc1cc(SC)ccc1C(=O)Nc1nccs1,-52.4% (inactive)
10,CCC(C)(C)NC(=O)C(c1ccc(OC)cc1)N(C(=O)CCC(=O)Nc1cc(C)on1)c1ccc(F)cc1 (centres undefined),-11.7% (inactive)
11,Cc1cc(C)cc(NCc2ccncc2)c1,-8.1% (inactive)
12,O=C(NNC1=Nc2cccc3cccc1c23)c1ccc(Br)cc1,85.4% (active)
13,CCC(C(=O)NC(C)c1ccccc1)C(=O)NC(C)c1ccccc1 (centres undefined),-9.8% (inactive)
14,O=C(N/N=C/c1c(F)cccc1Cl)C1CC1,-15.7% (inactive)
15,CC(NC(=O)CSc1ncn[nH]1)c1ccc(Cl)cc1Cl (centres undefined),-18% (inactive)
16,COc1cc(/C=C2/SC(=S)NC2=O)ccc1OS(=O)(=O)c1ccc(C)cc1,93.4% (active)
17,Nc1nc(CCl)nc(Nc2ccccc2)n1,36.6% (inactive)
18,COC(=O)c1c(NC(C)=O)sc(C(=O)N2CCOCC2)c1C,-4.7% (inactive)
19,CC(C)CCn1c(O)c(N=NC(=O)c2ccco2)c2ccccc21,24.4% (inactive)
20,O=C(N/C(=C/c1ccc(Br)cc1)C(=O)N1CCOCC1)c1ccco1,-24.4% (inactive)
21,O=S(=O)(c1ccc(F)cc1)c1snnc1-c1ccccc1,24.9% (inactive)
22,COC(=O)Cc1[nH]n(-c2nc3ccccc3s2)c(=O)c1C(C)=Nc1ccc(Cl)cc1,1% (inactive)
23,CCC(=O)N1c2ccc(S(=O)(=O)N3CCN(C)CC3)cc2CC1C (centres undefined),-8.9% (inactive)
24,Cc1c(C(C)(C)C)s/c(=N/S(=O)(=O)c2ccccc2)n1C,3% (inactive)

row,Compound,inhibition
1,O=c1ccc(-c2ccccc2)n[nH]1,-29% (inactive)
2,COc1ccc(C(=O)/C=C/C(=O)N(CC(=O)NCCC(C)C)Cc2cccs2)c(O)c1,86.8% (active)
3,CCOC(=O)c1ccc(NC(=O)CSc2nc(N)c(NC(=O)c3ccc(Br)o3)c(=O)[nH]2)cc1,-26.5% (inactive)
4,Cc1ccc(NC(=O)c2cc3ccccc3oc2=O)cc1S(=O)(=O)N(C)C,98.1% (active)
5,Cc1ccc(C(=O)N(CC#N)CC#N)cc1C,-16.5% (inactive)
6,COC(=O)c1cc(OC)c(OC)cc1NC(=O)Cc1ccccc1[N+](=O)[O-],53.2% (inactive)
7,CC(C)N(C(=O)COC(=O)c1ccccc1C(=O)c1ccc(Cl)c([N+](=O)[O-])c1)C(C)C,-13.9% (inactive)
8,Cc1ccc(S(=O)(=O)C(C#N)c2nc3ccccc3nc2N2CCCCC2)cc1 (centres undefined),-4.7% (inactive)
9,O=C(c1ccc2ccccc2c1)N1CCCCC1,14.9% (inactive)
10,CN1CCN(NC(=O)C23CC4CC(CC(C4)C2)C3)CC1,-2.4% (inactive)
11,COc1ccc(CCNC(=O)Cn2c(=O)n(-c3cc(F)ccc3F)c(=O)c3sccc32)cc1OC,-47.6% (inactive)
12,C(=N\Nc1nc2ccccc2[nH]1)/c1ccc2ncccc2c1,18.6% (inactive)
13,COc1cccc(CN(Cc2ccco2)C(c2ccc(F)cc2)c2nnnn2C(C)(C)C)c1 (centres undefined),50.8% (active)
14,COc1ccc(CCNC(=O)COC(=O)/C=C/c2ccc(OCC#N)c(OC)c2)cc1,-30.9% (inactive)
15,COc1ccc([N+](=O)[O-])cc1NC(=S)Nc1ccccc1,4.9% (inactive)
16,CC1(C)CC(=O)C=C(NC2=CC3OC(c4ccccc4)OCC3OC2=O)C1 (centres undefined),61.7% (active)
17,O=C(NCc1cccnc1)c1ccc(-c2cccc(Cl)c2Cl)o1,40.8% (active)
18,CC[n+]1c(-c2ccccc2)csc1Nc1c(C)n(C)n(-c2ccccc2)c1=O,-17.7% (inactive)
19,Cc1nnc(NC(=O)c2cccc(S(=O)(=O)N3CCc4ccccc43)c2)s1,11.7% (inactive)
20,Clc1ccc(-c2nnc(C3CCCCC3)o2)cc1,70.8% (active)
21,Cc1nnc2sc(-c3ccc(-c4ccc(Cl)c(C(F)(F)F)c4)o3)nn12,-9.3% (inactive)
22,CCOc1ccc(CN(C)C(=O)c2ccc3ccccc3n2)cc1,-22.9% (inactive)
